Measurements reported in PMC5540273 (PLoS ONE, 2017).

Tests used:
[1] = tested on: ERBB2
[2] = tested on: FLT1
[3] = tested on: T1, ERK5
T1 construct: gene MAPK7

[4] = tested on: T2, FAK
T2 construct: gene PTK2

[5] = tested on: FGFR1
[6] = tested on: FGFR2
[7] = tested on: FGFR3
[8] = tested on: FGFR4
[9] = tested on: FLT4
[10] = tested on: FLT3
[11] = tested on: GAK
[12] = tested on: GRK1
[13] = tested on: GRK4
[14] = tested on: GRK7
[15] = tested on: HIPK2
[16] = tested on: HIPK4
[17] = tested on: INSRR
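Also: kd values determined as follow-up on hits from a single-replicate KINOMEscan panel screen.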

In the case of Cc1ccc(Oc2ccc(Nc3ncnc4cc[nH]c34)cc2C)cn1, the Kd [1] is reported as 6.5 nM and the Kd [2] is reported as over 10000 nM.
Molecule O=C(Nc1n[nH]c2nc(-c3ccccc3)c(Br)cc12)C1CC1 [SB-708998] has a Kd [3] of over 10000 nM.
With CCc1nc(-c2cccc(C)c2)c(-c2ccncc2)s1 the Kd [4] was over 10000 nM.
For O=C(NCc1cccs1)c1cc(C(=O)c2c(Cl)cccc2Cl)c[nH]1 [GW823670], the Kd [4] was over 10000 nM.
With FC(F)(F)c1ccc(-c2ncn(CCCN3CCOCC3)c2-c2ccncc2)cc1 [SB-217780] the Kd [5] was over 10000 nM.
Work on COc1cc(OC)cc(-c2cc3cnc(N)nc3nc2NC(=O)NC(C)(C)C)c1 yielded a Kd [5] of 66 nM, a Kd [6] of 310 nM and a Kd [7] of 110 nM.
For Nc1ncnc2c1ncn2-c1cccc(F)c1 [SKF-97560], the Kd [8] was over 10000 nM.
With COc1ccc(Nc2nccc(N3CCC(NS(=O)(=O)c4ccc(NC(C)=O)cc4)C3)n2)cc1 (stereo not shown) [GSK1379729] the Kd [8] was over 10000 nM.
For COc1cc2nccc(Nc3ccc(OCc4ccc(NC(C)=O)cc4)cc3)c2cc1OC.Cl [GW440135], the Kd [2] was 680 nM and the Kd [9] was 480 nM.
Molecule COc1ccc(-n2cnc3c(N)ncnc32)cc1 [SKF-97236] has a Kd [10] of 120 nM.
Cl.NS(=O)(=O)c1cccc(Nc2cc(-c3ccc(F)cc3)n[nH]2)c1 [GW824645] gave a Kd [10] of 7.5 nM.
Molecule Cc1cccc(-c2cc(-c3c[nH]nc3-c3ccccn3)ccn2)c1 [GW679395] has a Kd [11] of 130 nM.
OCCCNc1nccc(-c2c(-c3cccc(C(F)(F)F)c3)nn3cc(C(F)(F)F)ccc23)n1 [GW630813] gave a Kd [12] of over 10000 nM.
Molecule CN1C(=O)C(Nc2cc(Cl)c(O)c(Cl)c2)=C(c2ccc(Cl)cc2)C1=O [SB-404321] has a Kd [13] of over 10000 nM.
CCn1c(-c2ccoc2)nc2cnccc21 [SB-733887] showed a Kd [14] of over 10000 nM.
Work on Nc1n[nH]c2nnc(-c3ccccc3)c(-c3ccccc3)c12 [GW554060] yielded a Kd [15] of 410 nM.
In the case of Cn1c(=O)c(F)c(Nc2ccc(I)cc2F)c2c(=O)n(OC[C@H](O)CO)cnc21, the Kd [16] is reported as over 10000 nM.
Molecule COc1cc2ncn(-c3cc(OCc4ccncc4)c(C(N)=O)s3)c2cc1OC [GSK336313] has a Kd [17] of over 10000 nM.
